# Assay results taken from the supplement of paper PMC8728848.
# This is one part of a sample in which the strongest signals are shown more often than they occur.
# B1: Als3-41 (Candida albicans) (protein)
# chain: KTITGVFNSFNSLTWSNAATYNYKGPGTPTWNAVLGWSLDGTSASPGDTFTLNMPCVFKFTTSQTSVDLTAHGVKYATCQFQAGEEFMTFSTLTCTVSNTLTPSIKALGTVTLPLAFNVGGTGSSVDLEDSKCFTAGTNTVTFNDGGKKISINVDFERSNVDPKGYLTDSRVIPSLNKVSTLFVAPQCANGYTSGTMGFANTYGDVQIDCSNIHVGITKGLNDWNYPVSSESFSYTKTCSSNGIFITYKNVPAGYRPFVDAYISATDVNSYTLSYANEYTCAGGYWQRAPFTLRWTGYRNSDAGSNGIVIVATTRTVTDSTTAVTTLPFDPNRDKTKTIEILKPIPTTTITTSYVGVTTSYLTKTAPIGETATVIVD
# What was measured:
# Assay in all cases: glycan array binding signal (z-score within array); higher = stronger binding
# Conditions in all cases: glycan notation: IUPAC condensed, linker removed
# Fuc(a1-2)Gal(b1-3)GlcNAc = target: Fuc(a1-2)Gal(b1-3)GlcNAc
# In short: (§1)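 From the Consortium for Functional Glycomics database, 3228 arrays were curated, keeping only those whose protein sequence was available. Binding is given as a within-array Z-score averaged across arrays sharing a protein sequence and across linkers. Negative Z-scores can be read as non-binding.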
# [1] = target: Fuc(a1-2)Gal(b1-3)GlcNAc(b1-2)Man(a1-3)[Fuc(a1-2)Gal(b1-3)GlcNAc(b1-2)Man(a1-6)]Man(b1-4)GlcNAc(b1-4)[Fuc(a1-6)]GlcNAc
# In short: as §1
# [2] = target: Fuc(a1-2)Gal(b1-3)GlcNAc(b1-3)Gal(b1-4)Glc
# In short: as §1
# [3] = target: Fuc(a1-2)Gal6S(b1-3)GlcNAc
# In short: as §1
# [4] = target: Fuc(a1-2)[Gal(a1-3)]Gal(b1-4)GlcNAc(b1-2)Man(a1-3)[Fuc(a1-2)[Gal(a1-3)]Gal(b1-4)GlcNAc(b1-2)Man(a1-6)]Man(b1-4)GlcNAc(b1-4)GlcNAc
# In short: as §1
# [5] = target: Fuc(a1-2)[Gal(a1-3)]Gal(b1-4)GlcNAc(b1-3)[Fuc(a1-2)[Gal(a1-3)]Gal(b1-4)GlcNAc(b1-6)]GalNAc
# In short: as §1
# [6] = target: Fuc(a1-2)[Gal(a1-3)]Gal(b1-4)GlcNAc(b1-6)GalNAc
# In short: as §1
# [7] = target: Fuc(a1-2)[GalNAc(a1-3)]Gal(b1-3)GlcNAc(b1-2)Man(a1-3)[Fuc(a1-2)[GalNAc(a1-3)]Gal(b1-3)GlcNAc(b1-2)Man(a1-6)]Man(b1-4)GlcNAc(b1-4)GlcNAc
# In short: as §1
# [8] = target: Fuc(a1-2)[GalNAc(a1-3)]Gal(b1-4)GlcNAc(b1-2)Man(a1-3)[Fuc(a1-2)[GalNAc(a1-3)]Gal(b1-4)GlcNAc(b1-2)Man(a1-6)]Man(b1-4)GlcNAc(b1-4)[Fuc(a1-6)]GlcNAc
# In short: as §1
# [9] = target: Fuc(a1-2)[GalNAc(a1-3)]Gal(b1-4)GlcNAc(b1-3)Gal(b1-4)GlcNAc(b1-3)Gal(b1-4)GlcNAc
# In short: as §1
# [10] = target: Fuc(a1-3)[Gal(b1-4)]GlcNAc(b1-3)Gal(b1-3)[Fuc(a1-4)]GlcNAc
# In short: as §1
# [11] = target: Fuc(a1-3)[Gal3S(b1-4)]GlcNAc6S
# In short: as §1
# Fuc(a1-4)GlcNAc = target: Fuc(a1-4)GlcNAc
# In short: as §1
# Gal(a1-2)Gal = target: Gal(a1-2)Gal
# In short: as §1
# Gal(b1-2)Gal = target: Gal(b1-2)Gal
# In short: as §1
# [12] = target: Gal(b1-3)GlcNAc(b1-3)Gal(b1-4)GlcNAc(b1-2)[Gal(b1-3)GlcNAc(b1-3)Gal(b1-4)GlcNAc(b1-6)]Man(a1-6)[Gal(b1-3)GlcNAc(b1-3)Gal(b1-4)GlcNAc(b1-2)Man(a1-3)]Man(b1-4)GlcNAc(b1-4)[Fuc(a1-6)]GlcNAc
# In short: as §1
# [13] = target: Gal(b1-3)[Fuc(a1-4)]GlcNAc
# In short: as §1
# [14] = target: Gal(b1-3)[Neu5Ac(b2-6)]GalNAc
# In short: as §1
# [15] = target: Gal(b1-4)GlcNAc(b1-2)Man(a1-6)[GlcNAc(b1-2)Man(a1-3)]Man(b1-4)GlcNAc(b1-4)GlcNAc
# In short: as §1
# [16] = target: Gal(b1-4)GlcNAc(b1-3)Gal(b1-4)GlcNAc(b1-2)Man(a1-3)[Gal(b1-4)GlcNAc(b1-3)Gal(b1-4)GlcNAc(b1-2)Man(a1-6)]Man(b1-4)GlcNAc(b1-4)GlcNAc
# In short: as §1
# [17] = target: Gal(b1-4)GlcNAc(b1-3)Gal(b1-4)GlcNAc(b1-3)Gal(b1-4)GlcNAc(b1-2)Man(a1-3)[Gal(b1-4)GlcNAc(b1-3)Gal(b1-4)GlcNAc(b1-3)Gal(b1-4)GlcNAc(b1-2)Man(a1-6)]Man(b1-4)GlcNAc(b1-4)GlcNAc
# In short: as §1
# [18] = target: Gal(b1-4)GlcNAc(b1-3)Gal(b1-4)GlcNAc(b1-3)Gal(b1-4)GlcNAc(b1-3)Gal(b1-4)GlcNAc(b1-3)Gal(b1-4)GlcNAc(b1-2)Man(a1-3)[Gal(b1-4)GlcNAc(b1-3)Gal(b1-4)GlcNAc(b1-3)Gal(b1-4)GlcNAc(b1-3)Gal(b1-4)GlcNAc(b1-3)Gal(b1-4)GlcNAc(b1-2)Man(a1-6)]Man(b1-4)GlcNAc(b1-4)GlcNAc
# In short: as §1
# [19] = target: Gal(b1-4)GlcNAc(b1-3)Gal(b1-4)GlcNAc(b1-3)Gal(b1-4)GlcNAc(b1-3)Gal(b1-4)GlcNAc(b1-3)Gal(b1-4)GlcNAc(b1-2)[Gal(b1-4)GlcNAc(b1-3)Gal(b1-4)GlcNAc(b1-3)Gal(b1-4)GlcNAc(b1-3)Gal(b1-4)GlcNAc(b1-3)Gal(b1-4)GlcNAc(b1-6)]Man(a1-6)[Gal(b1-4)GlcNAc(b1-3)Gal(b1-4)GlcNAc(b1-3)Gal(b1-4)GlcNAc(b1-3)Gal(b1-4)GlcNAc(b1-3)Gal(b1-4)GlcNAc(b1-2)Man(a1-3)]Man(b1-4)GlcNAc(b1-4)[Fuc(a1-6)]GlcNAc
# In short: as §1
# [20] = target: Gal(b1-4)GlcNAc(b1-3)[Fuc(a1-3)GlcNAc(b1-6)]Gal(b1-4)Glc
# In short: as §1
# Gal3S(b1-4)Glc6S = target: Gal3S(b1-4)Glc6S
# In short: as §1
# GalNAc(b1-4)GlcNAc = target: GalNAc(b1-4)GlcNAc
# In short: as §1
# GalNAc(b1-4)GlcNAc6S = target: GalNAc(b1-4)GlcNAc6S
# In short: as §1
# [21] = target: GlcNAc(b1-2)[GlcNAc(b1-4)]Man(a1-3)[GlcNAc(b1-4)][GlcNAc(b1-2)[GlcNAc(b1-6)]Man(a1-6)]Man(b1-4)GlcNAc(b1-4)[Fuc(a1-6)]GlcNAc
# In short: as §1
# [22] = target: GlcNAc(b1-3)Gal(b1-4)GlcNAc(b1-2)[GlcNAc(b1-3)Gal(b1-4)GlcNAc(b1-6)]Man(a1-6)[GlcNAc(b1-3)Gal(b1-4)GlcNAc(b1-2)Man(a1-3)]Man(b1-4)GlcNAc(b1-4)GlcNAc
# In short: as §1
# [23] = target: GlcNAc(b1-3)Gal(b1-4)GlcNAc(b1-3)Gal(b1-4)GlcNAc(b1-2)Man(a1-3)[GlcNAc(b1-3)Gal(b1-4)GlcNAc(b1-3)Gal(b1-4)GlcNAc(b1-2)Man(a1-6)]Man(b1-4)GlcNAc(b1-4)GlcNAc
# In short: as §1
binder,measurement,setting,value
B1,glycan array binding signal (z-score),Fuc(a1-2)Gal(b1-3)GlcNAc,-0.256
same,glycan array binding signal (z-score),[1],-0.306
same,glycan array binding signal (z-score),[2],-0.317
same,glycan array binding signal (z-score),[3],-0.047
same,glycan array binding signal (z-score),[4],-0.283
same,glycan array binding signal (z-score),[5],1.91
same,glycan array binding signal (z-score),[6],-0.229
same,glycan array binding signal (z-score),[7],-0.203
same,glycan array binding signal (z-score),[8],-0.001
same,glycan array binding signal (z-score),[9],1.63
same,glycan array binding signal (z-score),[10],-0.315
same,glycan array binding signal (z-score),[11],1.6
same,glycan array binding signal (z-score),Fuc(a1-4)GlcNAc,7.63
same,glycan array binding signal (z-score),Gal(a1-2)Gal,-0.006
same,glycan array binding signal (z-score),Gal(b1-2)Gal,-0.182
same,glycan array binding signal (z-score),[12],0.669
same,glycan array binding signal (z-score),[13],-0.315
same,glycan array binding signal (z-score),[14],-0.359
same,glycan array binding signal (z-score),[15],-0.102
same,glycan array binding signal (z-score),[16],6.2
same,glycan array binding signal (z-score),[17],2.56
same,glycan array binding signal (z-score),[18],1.05
same,glycan array binding signal (z-score),[19],-0.117
same,glycan array binding signal (z-score),[20],-0.31
same,glycan array binding signal (z-score),Gal3S(b1-4)Glc6S,-0.151
same,glycan array binding signal (z-score),GalNAc(b1-4)GlcNAc,0.551
same,glycan array binding signal (z-score),GalNAc(b1-4)GlcNAc6S,1.79
same,glycan array binding signal (z-score),[21],-0.311
same,glycan array binding signal (z-score),[22],1.97
same,glycan array binding signal (z-score),[23],2.21
